High-throughput results from PubChem.
Hits are enriched below; roughly 32% of the tested compounds scored in any of these assays.
CYP2C9 inh = blockers of cytochrome P450 2C9 activity – biochemical, luminescence, ADME assay, primary screen; AID 777, 2007; inhibition, % at 5 µM; CYP2C9 Supersomes, luciferin-H conversion; 96,000 compounds, 20% hits;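 active = blocking of liver enzyme CYP2C9 beyond about 50% at 5 µM, limit read from the data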
PostGolgi ctrl = growth inhibition of yeast control strain, primary screen, counter-screen for post-Golgi transport modulator project; inhibition, % at 10 µM; efflux-deficient yeast background strain, growth absorbance A615, 16 h; 98,000 compounds, 5% hits
CYP2C9 activ = human CYP2C9 activators, primary screen, biochemical, luminescence | 96,000 compounds, 1.4% hits | Cytochrome P450 2C9 (Homo sapiens), P11712 | activation factor at 5 µM | AID 1024, 2008 | recombinant CYP2C9, luciferin-H conversion; active compounds read high; factor 1 = untreated enzyme, 0 = blocked;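 active = activation factor of 2 or more for CYP2C9 at a 5 µM dose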
CYP2C19 activ = human CYP2C19 activators, primary screen, biochemical, luminescence; activation factor at 5 µM; 96,000 tested, under 10 active; recombinant CYP2C19, luciferin-H EGE luminescence; active compounds read high; 0 = fully inhibited enzyme, 1 = untreated enzyme;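 active = activation factor of at least 2 at 5 µM in the primary screen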
Target sequence (P33261 whole entry, looked up): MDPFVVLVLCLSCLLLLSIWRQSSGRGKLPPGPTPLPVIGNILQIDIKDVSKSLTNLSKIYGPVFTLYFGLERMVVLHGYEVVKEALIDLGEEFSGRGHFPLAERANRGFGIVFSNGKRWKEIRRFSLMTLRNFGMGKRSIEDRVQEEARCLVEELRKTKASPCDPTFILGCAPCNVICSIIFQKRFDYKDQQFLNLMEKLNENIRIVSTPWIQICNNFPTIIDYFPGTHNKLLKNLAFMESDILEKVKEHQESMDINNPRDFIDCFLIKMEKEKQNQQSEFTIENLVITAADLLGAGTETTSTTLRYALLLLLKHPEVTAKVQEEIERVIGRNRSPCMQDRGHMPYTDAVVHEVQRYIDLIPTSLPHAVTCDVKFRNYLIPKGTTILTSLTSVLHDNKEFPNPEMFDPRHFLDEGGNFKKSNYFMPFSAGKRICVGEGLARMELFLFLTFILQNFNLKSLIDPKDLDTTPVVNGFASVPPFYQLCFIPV
PostGolgi yeast = phenotypic screen on post-Golgi transport, primary screen. 98,000 compounds, 0.9% hits. inhibition, % at 10 µM. post-Golgi transport phenotypic cell assay;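 note: yeast cells grown in 1536-well plates; yeast grown about 18 h at 30C before absorbance read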
CYP2C19 inhib = blockers of cytochrome P450 2C19 activity – biochemical, luminescence, ADME assay, primary screen; P33261; CYP2C19 Supersomes, luciferin-H EGE luminescence, 30 min; inhibition, % at 5 µM; 96,000 compounds, 21% hits;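 active = CYP2C19 inhibition above a set limit at 5 µM in the primary screen, cut at about 50% in these data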
A number is an active result; i = inactive; nt = not tested or not shown. Cut-off read from the data, not from the text of the source, unless noted: active = inhibition above about 30%; inactive = the rest.

SMILES	CYP2C9 inh	PostGolgi ctrl	CYP2C9 activ	CYP2C19 activ	PostGolgi yeast	CYP2C19 inhib
COc1ccc(OC)c(NC(=O)CSc2ccccc2)c1	i	i	i	i	i	57
O=C(Nc1ccc(F)cc1)NC1(C(=O)NCc2ccco2)CCCCC1	i	32	i	i	i	i
Cc1cc(C)c(C)c(OCCCn2ccnc2)c1	95	i	i	i	i	100
CSc1nc2ccc(NS(=O)(=O)c3ccc(Cl)s3)cc2s1	100	40	i	i	i	100
O=C(NC1CCCCC1)c1ccc(COCC(F)(F)F)o1	i	i	i	i	i	i
Cc1cc(NCC(C)C)n2ncnc2n1	i	i	i	i	i	i
O=C(COc1ncnc2ccccc12)NCCC1=CCCCC1	i	i	i	i	i	54
Cc1cccc(C)c1NC(=O)C1NC(=O)CC1c1ccccc1 (stereo unspecified)	i	i	i	i	i	i
COC(=O)[C@H](CC(C)C)NC(=O)NC1CCCCC1C (stereo partly specified)	i	i	i	i	i	i
Cc1cc(C(=O)CSc2nnc(N)s2)c(C)n1CCc1ccc(Cl)cc1	79	41	i	i	i	89
Cc1cccc(-c2nnc(SCc3cc(=O)[nH]c4ccccc34)n2C)c1	i	i	2.1	i	i	84
COC(=O)CSc1nnc(CNc2ccc(OC)cc2)n1C	i	i	i	i	i	57.9
S=c1[nH]nc(-c2ccncc2)n1Cc1ccccc1	i	i	i	i	i	i
c1ccc(-c2ccc(-c3csnn3)cc2)cc1	i	i	i	i	i	i
O=C(CCc1ccc(S(=O)(=O)N2CCOCC2)cc1)N1CCN(Cc2ccc3c(c2)OCO3)CC1	77	i	i	i	i	i
Cc1cc(NC(=O)CSc2c3c(nc4ccccc24)CCC3)no1	55.7	i	i	i	i	54.8
CC(C)(C)N=C1SCC(C)(/C=N/O)S1 (stereo unspecified)	i	i	i	i	i	i
Cn1c(NC(=O)c2ccccc2F)cc(=O)n(C)c1=O	i	i	i	i	i	i
Cc1ccc2c(c1)nnn2C1CCN(CC(=O)NCCc2ccccc2)CC1	i	i	i	i	i	52
NS(=O)(=O)c1cc(C(=O)N2CCc3ccccc32)c(Cl)cc1Cl	i	i	i	i	i	i
CCNc1nc2nonc2nc1NCC	i	i	2.6	i	i	i
Cc1nc2nc(C)n(-c3ccccc3)c2s1	i	i	i	i	i	i
Cn1c(=O)oc2cc(S(=O)(=O)NC3CCCc4ccccc43)ccc21 (stereo unspecified)	i	i	i	i	i	i
COc1ccc(C2=NN(CN3C(=O)C(=O)c4ccccc43)C(c3ccc(Br)cc3)C2)cc1 (stereo unspecified)	i	32	i	i	i	i
CC1CCN(C(=O)CSc2nc(N)cc(N)n2)CC1	i	i	i	i	i	i
O=S(=O)(NCc1cn2ccsc2n1)c1ccc2c(c1)OCCO2	i	i	i	i	i	87
Cc1nc(NCc2ccc3c(c2)OCO3)c2nnn(Cc3ccccc3)c2n1	i	i	i	i	i	i
COc1ccc(N=C2NC(=O)S/C2=C\c2ccc(N(C)C)cc2)cc1	94	i	i	i	i	i
